Bioassay records as filed in PubChem.
S1P1 agonist – S1P1 (human) receptor agonism. actives 1.5% (n = 16,000). S1P1 agonist cell-based reporter assay. activation, % at 4.5 µM; in the data active means activation above about 80%
rat GALR2 ag – activates the rat galanin receptor 2 | O08726 | actives 0.5% (n = 16,000) | cell-based GALR2 agonist screen | AID 833 | activation, % at 10 µM; in the data active means activation above about 15%
Target sequence (O08726 whole entry, looked up): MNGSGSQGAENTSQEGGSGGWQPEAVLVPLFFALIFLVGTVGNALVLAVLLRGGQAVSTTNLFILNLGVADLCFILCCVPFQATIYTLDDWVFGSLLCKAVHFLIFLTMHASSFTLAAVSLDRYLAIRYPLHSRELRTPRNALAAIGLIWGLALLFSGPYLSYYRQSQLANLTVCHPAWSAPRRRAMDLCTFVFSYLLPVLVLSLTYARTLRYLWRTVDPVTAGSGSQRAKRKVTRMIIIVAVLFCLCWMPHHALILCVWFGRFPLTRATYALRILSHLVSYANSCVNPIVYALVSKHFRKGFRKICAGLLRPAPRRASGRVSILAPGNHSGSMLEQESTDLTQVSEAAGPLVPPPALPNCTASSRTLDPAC
* hit, by the source's call. Sampled rows, rich in hits. Any-hit rate of the full collection: about 2%.

SMILES | S1P1 agonist | rat GALR2 ag
CCOC(=O)c1c(NC(=O)c2ccc([N+](=O)[O-])o2)nc(SC)n1Cc1cccs1 | 87* | -6
COC(=O)c1sc(C(F)(F)F)c(-c2ccccc2)c1N | 98* | -5
O=[N+]([O-])c1ccc(N2CCCC2)c(Cn2ccnc2)c1 | -4 | -6
CCn1nc(C)cc1-c1nnc(SCc2ccc(C(F)(F)F)cc2)o1 | 97* | -7
O=C(Nc1ccc(N2CCOCC2)cc1Cl)C1CCN(C(=O)OCc2ccccc2)CC1 | 101* | -8
CS/C(N)=N/N=C/c1ccc(N(C)C)cc1 | 14 | -6
NC(=O)CNC(=O)CSc1nc2ccccc2s1 | -9 | -7
CSC(=NCCSC(C)(C)C)NS(=O)(=O)c1ccccc1 | 0 | -8
Cc1cc2ncc(N=Nc3ccc(Cl)cc3)c(-c3cccs3)n2n1 | -5 | -9
O=C(CC1Sc2ccccc2NC1=O)NNC(=O)c1cc(C(F)(F)F)cc(C(F)(F)F)c1 (centres undefined) | 9 | -6
Fc1ccc(N/N=C/c2sccc2Oc2ccccc2)c(F)c1 | 16 | 5
O=C(O)/C=C/C(=O)N1CCN(c2ncccc2C(F)(F)F)CC1 | 1 | -6
CCOC(=O)/C(C#N)=C/c1ccccc1 | -2 | -5
COC(=O)c1sc(SC)c(C#N)c1-c1cccc(C(F)(F)F)c1 | 16 | -8
CC(Oc1ccc2oc3ccccc3c(=O)c2c1)C(=O)O (centres undefined) | -19 | 0
COc1ccc(CCNC(=O)/C(C#N)=C/c2ccc[nH]2)cc1OC | 5 | -1
COc1ccc(-c2cc(C(F)(F)F)nc(N)n2)cc1 | 50 | -3
COc1ccc(-c2noc(-c3ccccc3)n2)cc1OC1CCCC1 | 98* | -9
O=[N+]([O-])c1ccc(/C=N/OCc2cc(Cl)sc2Cl)cc1 | -2 | -6
N#CCS(=O)(=O)c1ccc(Cl)cc1 | -8 | -3
CC(C)Nc1c(-c2ccccc2)oc2ccc(C(=O)O)cc2c1=O | -2 | 28*
Cc1cc(/C(N)=N/OC(=O)c2cccc(Cl)c2)no1 | -7 | -5
O=C(NCc1ccccn1)c1cccnc1SCCS(=O)(=O)c1cccc(C(F)(F)F)c1 | 117* | 3
O=C1NNC(SCc2ccc(Br)cc2)=Nc2ccccc21 | 96* | -6
Cn1nc(C(C)(C)C)cc1C(=O)Nc1c(-c2ccccc2)c(C(F)(F)F)nn1C | -14 | -6
SMILES | S1P1 agonist | rat GALR2 ag
O=C(c1ccc(OC(F)(F)F)cc1)c1ncc[nH]1 | -16 | -5
CC(=O)Nc1ccc(OC(F)(F)F)cc1Cl | -8 | -3
S=C1NCN(CC2CCCO2)CN1 (centres undefined) | -12 | -5
N#CC(C#N)=NNc1ccc(Cl)c(Cl)c1C#N | 31 | -5
N#C/C(=C\Nc1cc(C(F)(F)F)cc(C(F)(F)F)c1)C(=O)Nc1ccc(Cl)cc1 | 30 | -9
O=[N+]([O-])c1cccnc1SCc1csc2ccc(Cl)cc12 | 106* | -3
OC(COc1ccc(C23CC4CC(CC(C4)C2)C3)cc1)CN1CCCCC1 (centres undefined) | -5 | 27*
COC(=O)c1ccccc1Sc1cccc2cccc(C#N)c12 | 24 | -5
Cc1ccc(/C=N/N=C2\NC(=O)CS2)o1 | -12 | -4
O=S(=O)(c1ccccc1)c1ccc(-c2ccn[nH]2)cc1 | 6 | -9
CC(C)(O)C#Cc1ccccn1 | -19 | 27*
O=C(O)c1sccc1Cl | -8 | -4
Cc1noc(C)c1C(=O)Nc1cc(C(F)(F)F)ccc1OCC(F)(F)F | -31 | -8
N#C/C(=C\c1c(Cl)cccc1Cl)C(=O)Nc1ccc(F)c(Cl)c1 | 31 | 20*
O=S(=O)(c1ccccc1)N1CCN(c2ncnc3sccc23)CC1 | 92* | -11
Cc1ccc(NC(=O)C(=O)N/N=C/c2ccccn2)cc1C | -10 | -5
O=c1ccc([N+](=O)[O-])cn1C1CCCCO1 (centres undefined) | 94* | -4
CN(C)c1cc(Nc2ccccc2)c2c(=O)n(C)c(=O)n(C)c2n1 | -48 | -3
COc1ccc(CCN2C(=O)CCC(C(=O)O)C2c2cc(OC)c(OC)c(OC)c2)cc1OC (centres undefined) | 116* | -7
Nc1ccccc1SC(CC(=O)c1ccccc1)c1ccc(Cl)cc1 (centres undefined) | 18 | 2
CN(C)c1ccc(/C=C(\C#N)C(=O)c2ccccc2Cl)cc1 | 5 | -2
COc1ccc(N/C(=C\C=C(C#N)C#N)c2ccc(Cl)cc2)cc1 | -3 | -3
O=[N+]([O-])c1cccnc1Sc1cc(Cl)ccc1Cl | 19 | -5
CN1C2CCC1CC(NC(=O)CSCc1ccc(Cl)cc1Cl)C2 (centres undefined) | -2 | 51*
CCN(CC)c1ccc(N=Nc2ccc(Br)cn2)c(O)c1 | 86* | -10
COC(=O)c1sccc1OC(=O)c1ccc(Cl)cc1Cl | 10 | -4
CC(C)(C)c1ccc(C(=O)c2ncc[nH]2)cc1 | 103* | 2
Cc1cc(-c2onc(C)c2C(=O)O/N=C(\N)c2cccc(C(F)(F)F)c2)no1 | -8 | -9
CC(C)(C)C(=O)NC(=O)Nc1cc(C(F)(F)F)ccc1Cl | -19 | 1
